# Calls of active or inactive are those of the source. No rule for the calls is given here.
# Biological target: Muscarinic acetylcholine receptor M1 (Homo sapiens) (UniProt P11229)
# Test: ACh response enhancement at human M1 – CHO cells, selectivity assay for M5 PAM project (AID 651923)
# Chain of Muscarinic acetylcholine receptor M1 (Homo sapiens) (P11229 whole entry, looked up): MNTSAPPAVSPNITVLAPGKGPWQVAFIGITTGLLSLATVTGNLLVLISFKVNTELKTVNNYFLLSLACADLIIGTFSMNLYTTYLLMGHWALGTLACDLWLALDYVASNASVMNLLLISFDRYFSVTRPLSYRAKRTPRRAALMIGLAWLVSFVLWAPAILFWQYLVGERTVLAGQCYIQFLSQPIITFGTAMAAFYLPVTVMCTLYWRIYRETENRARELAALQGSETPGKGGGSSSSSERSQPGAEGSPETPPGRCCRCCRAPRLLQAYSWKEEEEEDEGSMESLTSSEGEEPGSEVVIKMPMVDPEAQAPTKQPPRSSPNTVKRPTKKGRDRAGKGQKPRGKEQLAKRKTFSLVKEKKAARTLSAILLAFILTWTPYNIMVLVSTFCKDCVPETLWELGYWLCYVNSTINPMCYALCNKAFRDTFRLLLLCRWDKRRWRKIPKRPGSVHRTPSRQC
compound,measurement,value
O=C1C(=O)N(CCOc2ccccc2)c2ccc(OC(F)(F)F)cc21,outcome,inactive

# — PubChem BioAssay AID651923 (Vanderbilt Specialized Chemistry Center, 2012)
